# ALDH1A1 inh = qHTS Assay for Inhibitors of Aldehyde Dehydrogenase 1 (ALDH1A1) | Aldehyde dehydrogenase 1A1 (Homo sapiens), P00352 | Purified ALDH1A1, NADH fluorescence, propionaldehyde substrate | Potency, µM (series often up to 75.3 µM), for inactives: at the top dose activity, negative = inhibition, actives largely listed as inhibitors | hit rate 7.3% among 220,000 | AID 1030, 2008;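 also: potency is read from the fitted curve at half-maximal effect; plate controls were no enzyme wells and a reference inhibitor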
# Target sequence (P00352 whole entry, looked up): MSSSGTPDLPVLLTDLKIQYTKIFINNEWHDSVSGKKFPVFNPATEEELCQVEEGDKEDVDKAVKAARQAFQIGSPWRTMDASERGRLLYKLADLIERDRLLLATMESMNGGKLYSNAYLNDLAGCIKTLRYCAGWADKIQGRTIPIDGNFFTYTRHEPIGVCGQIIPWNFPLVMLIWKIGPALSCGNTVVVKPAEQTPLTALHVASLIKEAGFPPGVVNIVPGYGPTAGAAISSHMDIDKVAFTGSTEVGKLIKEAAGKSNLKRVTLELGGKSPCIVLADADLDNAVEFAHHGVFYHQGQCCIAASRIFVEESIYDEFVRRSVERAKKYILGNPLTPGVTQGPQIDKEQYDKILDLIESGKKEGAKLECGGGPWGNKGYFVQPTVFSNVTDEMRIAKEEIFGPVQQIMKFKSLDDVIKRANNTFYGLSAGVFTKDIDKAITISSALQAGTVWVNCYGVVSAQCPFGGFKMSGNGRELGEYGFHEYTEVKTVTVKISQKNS
# PNC assembly inh = High Content Assay for Compounds that inhibit the Assembly of the Perinucleolar Compartment | PC3M PTB-GFP, PNC prevalence imaging, 16 h; active compounds read low | activity change (PNC), negative = inhibition, % at 10 µM | hit rate 3.1% among 140,000 | AID 2417, 2010;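 active = readout at or below -70, meaning at least 70% loss of cells showing the perinucleolar compartment, a nuclear body marking cancer cells; inconclusive = readout between -30 and a set limit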;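 also: plate controls were DMSO wells for no effect and camptothecin positive control wells for full effect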
#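 Read-out is percentage of cells bearing a perinucleolar compartment, from automated 20x imaging of fixed, Hoechst-stained PC3M PTB-GFP cells. Cells were seeded 4 h, then exposed 16 h to compound (23 nl of library stock) in duplicate plates.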
# HPGD block = qHTS Assay for Inhibitors of HPGD (15-Hydroxyprostaglandin Dehydrogenase); 15-hydroxyprostaglandin dehydrogenase [NAD(+)] (Homo sapiens), P15428; purified HPGD, NADH fluorescence kinetic, PGE2 substrate; Potency, µM, for inactives: at the top dose activity change, negative = inhibition, most hits filed as inhibitors; hit rate 4.3% among 150,000; also: potency is read from the fitted curve at half-maximal effect
# Target sequence (P15428 whole entry, looked up): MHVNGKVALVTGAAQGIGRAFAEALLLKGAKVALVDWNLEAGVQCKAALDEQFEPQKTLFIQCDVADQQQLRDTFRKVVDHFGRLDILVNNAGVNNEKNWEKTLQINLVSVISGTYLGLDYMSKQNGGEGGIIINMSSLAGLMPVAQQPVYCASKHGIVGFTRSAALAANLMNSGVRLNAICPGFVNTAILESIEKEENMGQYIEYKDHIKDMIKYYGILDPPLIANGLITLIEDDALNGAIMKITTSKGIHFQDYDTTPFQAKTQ
#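 20 nM HPGD preincubated 15 min at room temperature with compound in 50 mM Tris-HCl pH 8, 0.01% Tween 20. Started with 1 mM NAD+ and 30 uM prostaglandin E2; NADH fluorescence (360/450 nm) read 5 times over 30-s intervals, last minus first.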
# IMPase Li inh = qHTS Assay for Identifying the Cell-Membrane Permeable IMPase Inhibitors: Potentiation with Lithium. CHO-M1 cells, IP1 TR-FRET (IP-One), carbachol + lithium. hit rate 0.35% among 210,000. Potency, µM (highest dose often 59.4 µM), for inactives: at the top dose activity, negative = IMPase inhibition, usual class: inhibitors; active = well fitted inhibition curve with a large enough effect; inconclusive = small, poorly fitted or top-dose-only effect; inactive = no such curve, though single readings can be large or run the other way;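 also: IP1 builds up when IMPase is blocked and the TR-FRET signal falls; potency is read from the fitted curve at half-maximal effect; plate controls were basal vehicle for no effect and high inhibitor control for full effect; nearly all actives have a fitted effect of over 50% in size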
#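 Lithium-sensitised IP1 accumulation assay; M1-expressing CHO cells treated 30 min at 37C with compound. Competitive antibody detection by time-resolved FRET followed a 10 min room-temperature lysis step.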
# IMPase inh = qHTS Assay for Identifying the Cell-Membrane Permeable IMPase Inhibitors | Inositol monophosphatase 1 (Rattus norvegicus), P97697 | CHO-M1 cells, IP1 accumulation, HTRF TR-FRET ratio | inhibition (IP1 accumulation), % at 46.1 µM | 120,000 tested, under 10 active; active = well fitted curve in the direction sought with a large enough effect in the signal ratio, not every such curve was filed as active; inconclusive = small, poorly fitted or top-dose-only effect, or a change in a side signal; inactive = no such curve, though single readings can be large or run the other way; the % refers to the signal ratio;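 also: cells stimulated with carbachol in lithium chloride buffer; plate controls were DMSO basal wells for no effect and reference inhibitor wells for full effect; higher means more IMPase inhibition seen as more IP1 and lower FRET ratio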
#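 Measured: the HTRF emission ratio (665/620 nm) plus the 620 nm donor channel, each fitted to the Hill equation to give AC50. Cells were CHO-M1 given compounds up to 46 uM and a 30 min carbachol stimulation at 37C.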
# Numbers without * were called inactive; ? = inconclusive; . = no result given; [ ] = dose if it differs, or a comment. This is a sample that favours compounds with a hit; in the whole collection about 11% have one here. Unless noted, calls follow the shape of the dose curve; as a rule, active = well fitted inhibition curve with a large enough effect (not every such curve was filed as active); inconclusive = small, poorly fitted or top-dose-only effect, or another doubt; inactive = no such curve, though single readings can be large or run the other way. Unless noted, % is scaled to controls: 0 for no effect and ±100 for the full control effect.
SMILES,ALDH1A1 inh,PNC assembly inh,HPGD block,IMPase Li inh,IMPase inh
O=C(O)/C=C\C(=O)Nc1ccc(Oc2ccccc2)cc1,11.2µM*,12.8,-17.9%,-3.6%[38.3 µM],0.7
COc1ccc(CSC(=N)N)cc1[N+](=O)[O-],28.2µM*,?,-1.2%,24.6%[38.3 µM],-6.1
Cc1cccc2nc(-c3cccc(NS(=O)(=O)c4ccccc4)c3)cn12,.,.,.,.,11.6
CC(C)(C)c1ccc(S(=O)(=O)N(CCCN2CCOCC2)Cc2cccs2)cc1,18.9%,?,25.1µM*,-3.2%,.
C/C(=N\NC(N)=O)C1(C)CCCCC1,25.1µM*,22.8,-9.6%,-8.5%[38.3 µM],0.5
CC1=C(C)C(=O)C(CCCCC#CCCCC#CCO)=C(C)C1=O,14.1µM*,21.7,?,9.0%,-0.1
Cn1c(NCc2ccccc2)nc2c1c(=O)n(Cc1ccccc1)c(=O)n2C,?,?,-26.8%,21.2%[38.3 µM],-3.0
O=C(Nc1cccnc1)NC1CCCCC1,0.1%,.,.,-14.0%,.
Cc1nn(-c2ccccc2)c2sc(C(=O)N(CC(=O)NC(C)(C)C)Cc3ccco3)cc12,25.1µM*,?,-28.0%,21.7%,9.3
CCn1c(Cc2ccccc2)nnc1SCC(=O)Nc1ccccc1N1CCOCC1,8.91µM*,-23.4,1.0%,11.4%,10.2
CCOc1ccc(S(=O)(=O)Nc2cc(S(=O)(=O)N(CC)CC)ccc2N2CCCC2)cc1,0.794µM*,-121.5*,-10.9%,5.6%,.
O=C(CSc1nnc2c3ccccc3c3ccccc3c2n1)Nc1ccccc1,0.2%,65.0,-10.4%,?,3.5
O=C(c1ccco1)N1CCC[C@@]2(CCN(c3ccccn3)C2)C1,?,.,-27.7%,14.8%,.
COc1ccc(C)cc1-n1nc2ccccc2n1,-11.2%,.,.,10.4%,.
CCN(CC)CCNC(=O)c1ccc(NC(=O)c2ccc(F)cc2F)cc1,-1.2%,.,.,31.2%,.
C[C@@H](C(=O)Nc1ccc2ccccc2c1)[C@H]1C[C@]1(C)[C@H](NC(=O)OCc1ccccc1)c1ccccc1,12.6µM*,-9.0,-23.5%,7.9%,.
COC(=O)c1sccc1NC(=S)N1CC(C)CC(C)C1 (stereo not given),7.94µM*,-5.1,?,39.8%[38.3 µM],14.8
N#Cc1cc(-c2ccccc2)nc(Oc2ccccc2)n1,-2.4%,-24.3,?,7.0%,4.0
O=C(NCc1ccc2c(c1)OCO2)C1CCN(S(=O)(=O)c2ccc(Br)s2)CC1,?,-4.5,-13.3%,16.1%[38.3 µM],-3.0
CCC1SC2=NC(C)=C(C(=O)OC)C(c3ccc(C)cc3)N2C1=O (stereo not given),14.1µM*,?,-24.4%,28.2%[38.3 µM],3.0
COc1cccc(C(=O)C(C#N)=C(SC)SC)c1,7.08µM*,.,.,.,.
COc1cccc(Nc2ncc3nc(C)c(=O)n(C4CC4)c3n2)c1,18.1%,.,.,16.0%,.
CCN1C(=O)C(C(=O)c2ccccc2)SC1=S (stereo not given),7.51µM*,.,.,6.7%,.
CN1CCN(C(=O)c2ccc3c(c2)OCCO3)CC1,2.6%,10.0,15.8µM*,1.1%,-8.1
COC(=O)c1ccccc1NC(=O)C1CCCN(S(=O)(=O)c2ccccc2)C1 (stereo not given),-7.0%,?,-9.6%,18.3%[38.3 µM],10.6
SMILES,ALDH1A1 inh,PNC assembly inh,HPGD block,IMPase Li inh,IMPase inh
O=C(c1ccc(-n2c(SCc3cccc(F)c3)nc3ccccc3c2=O)cc1)N1CCOCC1,0.316µM*,-24.9,-12.6%,12.4%,.
CCN(Cc1ccccc1)S(=O)(=O)c1ccc(C(=O)N2CCN(c3nc4ccccc4s3)CC2)cc1,-1.9%,56.5,-18.7%,26.3%,.
Cc1ccc(/C(C#N)=C\c2cn(C)c3ccccc23)cc1,1.1%,-8.4,-5.4%,43.2%[38.3 µM],15.9
Cc1ccc(C(=O)Nc2ccccc2C(=O)N2CCOCC2)cc1[N+](=O)[O-],2.1%,?,2.9%,-0.6%,.
COc1ccc(-n2c(=O)c(C)nc3cnc(Oc4cccc(Cl)c4)nc32)cc1,?,.,-4.2%,18.4%,.
COc1ccc(OC)c(NC(=O)C2CCC(CNc3c(N4CCC(C)CC4)c(=O)c3=O)CC2)c1 (stereo not given),2.5%,-11.2,25.1µM*,9.3%[38.3 µM],6.4
CCC(=O)n1nc(-c2ccccc2)nc1SCC(=O)Nc1ccc(C)cc1,-0.6%,71.8,7.94µM*,2.5%[38.3 µM],4.1
Cc1ccc(OCCn2c(=O)oc3ccc(C)cc32)cc1,?,.,.,11.3%,.
CCCc1cc(O)c2c(C)cc(=O)oc2c1,15.8µM*,440.0,-14.9%,-3.9%,-11.1
CSc1nc2sc3c(c2c(=O)n1C)CCCC3,?,-87.4*,-11.9%,0.7%[38.3 µM],4.8
Cc1c(C(=O)NCc2ccc3c(c2)cc(C)n3C)cccc1[N+](=O)[O-],6.1%,49.7,1.78µM*,-6.1%,.
O=c1c(-c2ccc(Cl)cc2)nc2cnc(N3CCNCC3)nc2n1Cc1ccc(F)cc1,?,.,?,1.7%,.
NC(N)=NCCCCN=C(N)N,-3.0%,.,-10.4%,8.3%,-3.4
CC(=O)c1cccc(NC(=O)C2CC(=O)N(c3cccc(C)c3C)C2)c1 (stereo not given),5.01µM*,-5.7,-1.6%,1.0%[38.3 µM],-20.6
Cc1cc(NC(=S)N(CCN2CCCCC2)Cc2ccco2)ccc1Cl,7.94µM*,.,.,19.8%,.
Cc1ccc2c(CC(=O)NCc3ccc4c(c3)OCO4)coc2c1,4.47µM*,-15.5,-4.6%,24.0%[38.3 µM],-3.7
Cc1nn(-c2nc3ccccc3s2)c(C)c1Oc1ccccc1O,4.8%,-100.0*,?,3.3%,14.0
CC(C)(C)c1ccc(S(=O)(=O)NCc2ccc(C(=O)N3CCOCC3)cc2)cc1,11.2µM*,18.1,-11.5%,14.0%[38.3 µM],0.6
CN(Cc1nc(-c2cccs2)no1)CC1COCCO1 (stereo not given),17.9%,.,.,-0.1%,.
COc1ccc(/C=C/C(=O)C2C(=O)C=C(C)OC2=O)cc1O (stereo not given),?,-20.0,-21.1%,-5.4%,4.5
CCNC(=S)N/N=C(\C)c1ccc2ccccc2c1,33.4%,.,.,-2.6%,.
O=c1c2cnn(-c3ccccc3)c2ncn1Cc1cccc(Cl)c1,0.7%,-107.8*,-7.9%,19.8%[38.3 µM],6.6
Clc1nssc1=Nc1ccc(Br)cc1,1.78µM*,.,.,-2.5%,.
COc1ccc(OCC(=O)NNC(=O)C(=O)Nc2ccc(C)cc2)cc1,-4.5%,-28.5,-12.7%,-6.3%,.
CC(=O)OC[C@@H]1O[C@@H](O/N=C2/C[C@@H](O)[C@@H](O)[C@@H]3[C@@H]4C(=O)N(c5cccc(Oc6ccccc6)c5)C(=O)[C@H]4CC[C@H]23)[C@H](OC(C)=O)[C@H](OC(C)=O)[C@@H]1OC(C)=O,0.7%[13.5 µM],.,.,.,.
COc1cccc(-c2nc(-c3ccc4c(c3)NC(=O)CO4)cs2)c1,20µM*,.,.,2.9%,.
